From PubChem
Most compounds without a hit are left out; they make up all but 21% or so of the library.
ClpP mod: qHTS Assay for Activators of ClpP | ATP-dependent Clp protease proteolytic subunit (Bacillus subtilis (strain 168)), P80244 | purified B. subtilis ClpP, FRET peptide cleavage, 20 min | Potency, µM (highest dose often 57.5 µM), inactives show at the top dose activity change, negative = active | 340,000 tested, 1.9% active; active means well fitted falling curve with a large enough effect; inconclusive means small, poorly fitted or top-dose-only effect; inactive means no such curve, though single readings can be large or run the other way; further: potency means the concentration at half of the fitted maximal effect; the source files actives as falling curves though it sought activators and does not explain the sign; nearly all actives have a fitted effect of over 65% in size
Target sequence (P80244 whole entry, looked up): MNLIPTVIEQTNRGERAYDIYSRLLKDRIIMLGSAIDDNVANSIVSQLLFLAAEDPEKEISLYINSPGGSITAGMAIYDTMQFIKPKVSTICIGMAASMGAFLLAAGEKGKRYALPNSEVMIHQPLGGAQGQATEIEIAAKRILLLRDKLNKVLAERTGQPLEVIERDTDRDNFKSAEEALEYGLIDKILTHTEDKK
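Purified B. subtilis ClpP, 10 microg/mL final in Tris/HCl pH8 with KCl, BSA, glycerol and Tween-20, cleaved an Abz/nitrotyrosine-quenched decapeptide. Fluorescence (ex 320, em 430) was read at 0 and 20 min at room temperature. Delta was normalized to 5.8 microM ADEP and DMSO/no-enzyme controls.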
TDP1 cell noCPT: qHTS for Inhibitors of human tyrosyl-DNA phosphodiesterase 1 (TDP1): qHTS in cells in absence of CPT; DT40 Tdp1-/- hTDP1 cells, no CPT, ATP luminescence, 48 h; Potency, µM (series often up to 46.2 µM), inactives show at the highest dose activity change, negative = growth inhibition, most hits filed as inhibitors; 420,000 tested, 15% active; further: potency means the concentration at half of the fitted maximal effect; on the % scale 0 is the no-effect control and ±100 the full control effect; nearly all actives have a fitted effect of over 55% in size
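Growth of hTDP1-complemented DT40 Tdp1-knockout cells is measured by ATP luminescence after at least 48 hr compound exposure at 37 °C, with DMSO substituting for the 20 nM CPT used in the parallel screen.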
TDP1 cell CPT: qHTS for Inhibitors of human tyrosyl-DNA phosphodiesterase 1 (TDP1): qHTS in cells in presence of CPT. chicken DT40 Tdp1-/-;hTDP1 cells + 20 nM CPT, ATP luminescence, 48 h. Potency, µM (series often up to 46.2 µM), for inactives: top-dose activity change, negative = growth inhibition, most hits filed as inhibitors. 420,000 tested, 12% active. AID 686979, 2013; further: potency means the concentration at half of the fitted maximal effect; on the % scale 0 is the no-effect control and ±100 the full control effect; nearly all actives have a fitted effect of over 55% in size
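Chicken DT40 Tdp1-/- cells stably complemented with human TDP1 were seeded at 400 cells/well in medium containing 20 nM camptothecin, exposed to pin-transferred compounds, and grown at 37 °C for at least 48 hr. Viability was read as ATP luminescence.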
IL-1B inflam inh: qHTS for Inhibitors of Inflammasome Signaling: IL-1-beta AlphaLISA Primary Screen | THP-1 LPS/ATP IL-1B secretion, AlphaLISA, 16 h; stronger effect = lower value | activity change, % at 57.5 µM | 360,000 tested, 4.7% active | AID 743279, 2014; in the data active means activity change below about -50%; inconclusive means mostly about -30% to -49%; further: on the % scale 0 is the no-effect control and ±100 the full control effect
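THP-1 cells pretreated 1 hr with compounds (up to 57.5 uM final), then stimulated with LPS (250 ng/mL final) plus ATP (1.25 mM final); secreted IL-1B measured by AlphaLISA after 16 hr, decreased signal indicating inhibition.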
DRD3 antagonist: qHTS of D3 Dopamine Receptor Antagonist: qHTS; AID 652054, 2013; 360,000 tested, 2.5% active; max response, negative = inhibition, %; D3R cells, DiscoveRx beta-arrestin luminescence, antagonist mode; stronger effect = lower value; in the data active means max response below about -50%; inconclusive means no clear call, values can overlap the other calls; further: on the % scale 0 is the no-effect control and ±100 the full control effect
Target sequence (P35462 whole entry, looked up): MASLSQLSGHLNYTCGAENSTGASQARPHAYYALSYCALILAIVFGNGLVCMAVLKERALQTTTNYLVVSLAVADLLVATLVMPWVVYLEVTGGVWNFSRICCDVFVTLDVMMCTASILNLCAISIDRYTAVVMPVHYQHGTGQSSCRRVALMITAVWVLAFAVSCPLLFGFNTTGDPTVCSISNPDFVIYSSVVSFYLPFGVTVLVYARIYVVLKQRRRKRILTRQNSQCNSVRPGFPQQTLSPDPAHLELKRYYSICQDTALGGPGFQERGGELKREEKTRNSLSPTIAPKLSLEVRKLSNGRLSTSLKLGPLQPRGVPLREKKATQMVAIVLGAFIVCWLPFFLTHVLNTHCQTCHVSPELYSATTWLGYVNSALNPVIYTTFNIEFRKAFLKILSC
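Cells expressing the human receptor were seeded at 1500 cells/well, incubated overnight at 37 degrees C in 5% CO2, then exposed to library compounds with dopamine controls for 90 minutes at 37 degrees C before luminescent detection.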
D3 ag: qHTS of D3 Dopamine Receptor Agonist: qHTS. D(3) dopamine receptor (Homo sapiens), P35462. max activation, %. 410,000 tested, 0.58% active. D3R DiscoveRx beta-arrestin cells, luminescence, 90 min; in the data active means max activation above about 30%; further: 0% is about no effect
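Cells at 1500/well, incubated overnight, then treated with pinned compounds (dopamine as control) for 90 min at 37 degrees C. DiscoveRx reagent added for 30 - 60 minutes at room temperature; luminescence read.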
Numbers without * were called inactive; [ ] = remark or other dose. Unless noted, the call rests on the fitted dose curve; in most records, active means well fitted inhibition curve with a large enough effect; inconclusive means small, poorly fitted or top-dose-only effect; inactive means flat fitted curve, though single readings scatter.

What do the screens show for `Cc1ccc(-c2nc3ccccc3o2)cc1NC(=S)NC(=O)c1cc2ccccc2o1`?
ClpP mod: 15.8µM*; TDP1 cell noCPT: 14.6µM*; TDP1 cell CPT: 14.6µM*; IL-1B inflam inh: 12.7; DRD3 antagonist: inconclusive; D3 ag: 0.1

Results for COc1cc(CNc2nc3c(C)cc(C)cc3s2)ccc1O ?
TDP1 cell noCPT: 20.6µM*; TDP1 cell CPT: inconclusive; IL-1B inflam inh: -17.3; DRD3 antagonist: 0.6; D3 ag: 4.3

How did Cc1ccc(CNC(=O)CCc2ccc(S(=O)(=O)NCC(C)C)cc2)cc1 do in these assays?
TDP1 cell noCPT: inconclusive; TDP1 cell CPT: -10.3%; IL-1B inflam inh: -15.7; DRD3 antagonist: -51.3*; D3 ag: -7.0

Results for Cc1ccc(C(=O)N/C(=C\c2ccco2)C(=O)NCCN2CCOCC2)cc1C ?
ClpP mod: -1.5%; TDP1 cell noCPT: -0.2%; TDP1 cell CPT: 3.2%; IL-1B inflam inh: inactive; DRD3 antagonist: -8.4; D3 ag: -9.0

How did CS(=O)(=O)N(CC(=O)NCCSCc1ccccc1)c1ccccc1Br do in these assays?
ClpP mod: 1.0%; TDP1 cell noCPT: inconclusive; TDP1 cell CPT: inconclusive; IL-1B inflam inh: 0.0; DRD3 antagonist: 8.2; D3 ag: 7.0

How did COc1ccc(C2(c3ccc(OC)cc3)NC(=O)N(CC(=O)NC(C)C)C2=O)cc1 do in these assays?
TDP1 cell noCPT: -13.8%; TDP1 cell CPT: -15.4%; IL-1B inflam inh: -11.4; DRD3 antagonist: inconclusive; D3 ag: -0.8

What do the screens show for `Cc1ccc(C)c(CN2CCC3(CCC(CNC(=O)c4ccnn4C)O3)CC2)c1` (configuration not stated)?
TDP1 cell noCPT: -28.2%; TDP1 cell CPT: -6.0%

What do the screens show for `Cc1ccc(N2CCN(C(=O)Cn3ncc4c([nH]c5ccc(C)cc54)c3=O)CC2)c(C)c1`?
ClpP mod: -3.4%; TDP1 cell noCPT: -29.4%; TDP1 cell CPT: -24.9%; D3 ag: 0.4

How did O=C(NCCCCCCNC(=O)c1ccccc1O)c1ccccc1O do in these assays?
ClpP mod: 0.2%; TDP1 cell noCPT: 20.6µM*; TDP1 cell CPT: inconclusive; IL-1B inflam inh: -25.4; DRD3 antagonist: 6.4; D3 ag: 10.2

What do the screens show for `Cc1cc(C)cc(OCC(=O)OCC(=O)Nc2cc(S(=O)(=O)N3CCOCC3)ccc2Cl)c1`?
ClpP mod: -2.6%; TDP1 cell noCPT: -7.3%; TDP1 cell CPT: -9.0%; IL-1B inflam inh: 4.8; DRD3 antagonist: inconclusive; D3 ag: 5.0

How did CCN(CC)C(=O)CSc1ncccc1-c1nc2ccccc2[nH]1 do in these assays?
ClpP mod: -20.3%; TDP1 cell noCPT: -10.7%; TDP1 cell CPT: -19.7%; IL-1B inflam inh: 7.8; DRD3 antagonist: -10.1; D3 ag: -3.6

What do the screens show for `O=C1CC(c2ccc(O)c(O)c2)Oc2cc(O)cc(O)c21` (configuration not stated)?
ClpP mod: -15.1%; TDP1 cell noCPT: inconclusive; TDP1 cell CPT: -22.9%; IL-1B inflam inh: 2.2; DRD3 antagonist: -12.3; D3 ag: 14.3

Results for Cc1nn(-c2nc3ccccc3[nH]2)c(N)c1-c1ccccc1 ?
ClpP mod: 1.2%; TDP1 cell noCPT: 16.4µM*; TDP1 cell CPT: inconclusive; IL-1B inflam inh: -19.6; DRD3 antagonist: -16.0; D3 ag: -5.7

Results for Cc1ccc(S(=O)(=O)C(CNC(=O)c2c(F)cccc2F)c2ccco2)cc1 (configuration not stated) ?
ClpP mod: -0.4%; TDP1 cell noCPT: 23.1µM*; TDP1 cell CPT: inconclusive; D3 ag: 23.5

How did O=C(O)c1cnn(-c2nc(-c3ccc(Br)cc3)cs2)c1C(F)(F)F do in these assays?
ClpP mod: -26.4%; TDP1 cell noCPT: inconclusive; TDP1 cell CPT: -6.5%; IL-1B inflam inh: -11.0; DRD3 antagonist: -6.0; D3 ag: 2.0

How did CCc1ccccc1NC(=O)Cn1cccc1C1=NC(c2ccccc2)CO1 (configuration not stated) do in these assays?
ClpP mod: -8.8%; TDP1 cell noCPT: -3.2%; TDP1 cell CPT: -1.2%; IL-1B inflam inh: 10.1; DRD3 antagonist: -22.7; D3 ag: -11.2

How did CC(Oc1ccc(Cl)cc1Cl)C(=O)NN=C1CCN(C)CC1 (configuration not stated) do in these assays?
ClpP mod: -1.6%; TDP1 cell noCPT: -24.4%; TDP1 cell CPT: -13.0%; IL-1B inflam inh: -17.7; DRD3 antagonist: 27.6; D3 ag: 1.5

How did CCCCC(C)(O)C/C=C/[C@H]1[C@H](O)CC(=O)[C@@H]1CCCCCCC(=O)O (some centres not stated) do in these assays?
TDP1 cell noCPT: 12.2%[4.12 µM]; TDP1 cell CPT: 6.6%[4.12 µM]

Results for O=C1CC(c2ccco2)CC2=C1C(c1ccccc1)n1nc(C(F)(F)F)nc1N2 (configuration not stated) ?
ClpP mod: 25.1µM*; TDP1 cell noCPT: inconclusive; TDP1 cell CPT: -13.0%; IL-1B inflam inh: -10.9; DRD3 antagonist: -21.7; D3 ag: 1.1

How did COc1cccc(N2CCN(C(=O)c3cccc(NC(=O)c4nsc5ccccc45)c3)CC2)c1 do in these assays?
ClpP mod: -2.8%; TDP1 cell noCPT: 20.6µM*; TDP1 cell CPT: inconclusive; D3 ag: 4.3

Results for Cc1ccc(-n2[nH]c(C)c(C=Nc3ccc(C)cn3)c2=O)cc1 ?
ClpP mod: -12.8%; TDP1 cell noCPT: 16.4µM*; TDP1 cell CPT: 9.2µM*; IL-1B inflam inh: 19.7; DRD3 antagonist: 13.0; D3 ag: 0.1

Results for CCN(c1ccccc1)S(=O)(=O)c1ccc(Cl)c(NC(=O)COC(=O)c2ccc(O)cc2)c1 ?
ClpP mod: -5.8%; TDP1 cell noCPT: inconclusive; TDP1 cell CPT: inconclusive; IL-1B inflam inh: -2.8; DRD3 antagonist: 11.5; D3 ag: 5.4

Results for CCc1ccc(C2C(C#N)=C(N)C(C#N)(C#N)C3=CCC(C(C)(C)C)CC32)cc1 (configuration not stated) ?
ClpP mod: -0.3%; TDP1 cell noCPT: 14.6µM*; TDP1 cell CPT: inconclusive; IL-1B inflam inh: -58.3*; DRD3 antagonist: -93.4*; D3 ag: -11.9

How did Cc1cccc(-c2nc(N3CCN(c4ccc(F)cc4)CC3)c3ccccc3n2)c1 do in these assays?
ClpP mod: -1.4%; TDP1 cell noCPT: inconclusive; TDP1 cell CPT: inconclusive; D3 ag: 0.3
